# Mcl1 Noxa PPI: Mcl-1/Noxa binding inhibitors, primary screen, biochemical, TR-FRET, 1536-well | TR-FRET Mcl-1/Noxa peptide binding, 2 h | inhibition, % at 21.7 µM | actives 1.5% (n = 220,000);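 active = compounds that cut the protein-peptide binding signal by more than 50% relative to plate controls in a single-dose test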;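 note: His-tagged Mcl-1 with rhodamine Noxa BH3 peptide and terbium anti-His antibody; 0% = Mcl-1 plus Noxa peptide wells and 100% = peptide-only wells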
# Target sequence (Q07820 whole entry, looked up): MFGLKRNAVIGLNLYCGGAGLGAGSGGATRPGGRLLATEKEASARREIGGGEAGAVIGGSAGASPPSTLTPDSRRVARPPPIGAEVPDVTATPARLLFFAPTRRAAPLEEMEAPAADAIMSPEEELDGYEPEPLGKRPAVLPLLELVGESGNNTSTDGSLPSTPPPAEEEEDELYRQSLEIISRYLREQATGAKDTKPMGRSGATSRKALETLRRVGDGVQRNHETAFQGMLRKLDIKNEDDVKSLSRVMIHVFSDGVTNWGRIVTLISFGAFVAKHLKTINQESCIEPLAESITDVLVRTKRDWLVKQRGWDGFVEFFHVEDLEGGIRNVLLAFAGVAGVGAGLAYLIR
# GLD-1 TGE inh: GLD-1/TGE RNA complex disruptors, primary screen, biochemical, fluorescence polarization; actives 0.44% (n = 320,000); inhibition, % at 5.96 µM; purified GLD-1 + fluorescein TGE RNA; AID 2280, 2010;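 active = percent inhibition above a per-plate cutoff, the plate mean of test compounds plus 3 SD, cut at about 30% in these data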;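 note: 0% = DMSO wells with GLD-1 and probe and 100% = wells lacking GLD-1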
# BCLXL inh: inhibitors of human Bcl-xL, primary screen, biochemical, fluorescence polarization, HTS; GST-Bcl-xL / FITC-Bim BH3 peptide fluorescence polarization; actives 0.7% (n = 320,000); Bcl-2-like protein 1 (Homo sapiens), Q07817; inhibition, % at 10.9 µM;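 active = inhibition above the mean of all tested compounds plus 3 SD, cutoff set per campaign, cut at about 30% in these data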;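 note: 0% = DMSO wells and 100% = unlabeled Bim-BH3 peptide competitor; inhibitors lower millipolarization by displacing the labeled peptide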
# Target sequence (Q07817 whole entry, looked up): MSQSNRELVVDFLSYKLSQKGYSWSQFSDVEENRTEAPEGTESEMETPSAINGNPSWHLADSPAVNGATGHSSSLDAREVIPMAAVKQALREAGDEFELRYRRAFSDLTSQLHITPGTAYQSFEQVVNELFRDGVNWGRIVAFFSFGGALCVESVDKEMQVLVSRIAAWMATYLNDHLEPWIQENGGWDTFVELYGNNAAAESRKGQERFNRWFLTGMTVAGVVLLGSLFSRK
# MCL1-BIM inh: inhibitors of MCL1 binding to BIM-BH3, primary screen, biochemical, fluorescence polarization; AID 2057, 2009; GST-MCL1 / FITC-Bim-BH3 fluorescence polarization; actives 0.68% (n = 320,000); inhibition, % at 10.9 µM;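 active = inhibition above the mean inhibition of all tested compounds plus 3 SD, set per campaign, cut at about 40% in these data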;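 note: 0% = DMSO wells and 100% = unlabeled Bim-BH3 peptide control; higher means more loss of mP so more displacement of Bim peptide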
# Mcl1 Bid PPI: Mcl-1/Bid binding inhibitors, primary screen, biochemical, TR-FRET, 1536-well. TR-FRET Mcl-1/Bid-Dy647 peptide binding. inhibition, % at 21.7 µM. Induced myeloid leukemia cell differentiation protein Mcl-1 (Homo sapiens), Q07820. AID 1021, 2008. actives 0.97% (n = 220,000);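 active = compounds that cut the binding signal by more than half at the single screening dose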;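 note: His-tagged Mcl-1 with europium anti-His antibody binding Bid BH3 peptide; 0% = Mcl-1 plus peptide wells and 100% = peptide-only wells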
# Mcl-1 Bim block: inhibitors of Bim peptide binding to Mcl-1, primary screen, biochemical, bead-based flow cytometry, multiplex; inhibition, % at 10 µM; actives 0.1% (n = 190,000); Bim peptide-Mcl-1 binding; AID 1009, 2008; in the data active = inhibition above about 40%;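 note: 0% = no compound tracer wells and 100% = peptide blocker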
# An asterisk follows results filed as active; · = no result given; + = active, no number. This is a sample that favours compounds with a hit; in the whole collection about 2.3% have one here.
SMILES,Mcl1 Noxa PPI,GLD-1 TGE inh,BCLXL inh,MCL1-BIM inh,Mcl1 Bid PPI,Mcl-1 Bim block
Cc1noc(C)c1COc1ccc(C(=O)Nc2cccnc2)cc1,53.3*,·,·,·,12.2,6.0
Cc1ccc(/C=N/OC(=O)c2c(C)noc2-c2snnc2C)cc1,7.6,7.5,0.4,6.0,63.3*,·
Cc1ccc(-c2cc(-c3ccc(F)cc3)nc(N)c2C#N)o1,49.2,-0.3,6.2,-4.2,37.6,0.0
CCCCN(C(=O)CSc1nnc(-c2ccc(OC)cc2)n1C(C)C)c1c(N)n(Cc2ccccc2)c(=O)[nH]c1=O,61.8*,-1.5,0.9,-11.1,3.8,-5.0
S=c1[nH]nc(-c2ccco2)n1/N=C/c1cccc(Cl)c1Cl,71.7*,0.3,-32.2,-8.6,-45.7,-8.0
Cc1cccc(OCC(=O)NCC(C)(C)N2CCOCC2)c1,·,4.1,0.9,-2.3,·,·
CN(C(=O)CCNC(=O)N1CC(=O)Nc2ccccc21)C1CCCCC1,·,6.1,2.2,6.5,·,·
CCCCOC(=O)c1ccc(NC(=O)C(=O)CC(=O)c2ccc(OC)cc2)cc1,·,-7.9,3.5,1.1,·,·
CCCCC1=CC2=C(c3ccco3)C(=O)C(C)(OC(=O)c3ccc(OC)cc3)C(=O)C2=CN1CC(C)C (centres undefined),-31.5,15.4,18.5,12.9,-90.7,·
Cn1c(O)c(N=NC(=O)c2cc(-c3cccs3)nc3ccccc23)c2ccccc21,11.2,-3.0,6.8,3.4,7.1,-2.0
CC/C(=N/NC(=O)c1ccc2c(c1)OCO2)c1ccccc1O,·,6.8,5.3,7.6,·,·
O=C1OC2(c3ccccc31)c1cc(I)c(O)c(I)c1Oc1c2cc(I)c(O)c1I,·,51.0*,88.0*,87.1*,·,·
CCOC(=O)c1c(NC(C)=O)sc2c(O)c(Br)cc(Br)c12,84.5*,4.7,15.8,26.9,-14.6,-3.0
O=C(NCCc1ccccc1Cl)C1CCC(=O)N(CC2CCCCC2)C1 (centres undefined),·,1.7,-4.0,-0.9,·,·
N#Cc1ccsc1NC(=O)c1cccc([N+](=O)[O-])c1,53.9*,4.5,7.1,10.0,-29.2,0.0
COc1ccc2c(c1)OC[C@H]1[C@H]2N2C(=O)CN(Cc3ccc(C)cc3)C(=O)[C@@]2(C)[C@H]1c1ccccc1,·,-1.5,-0.5,-3.8,·,·
COc1cc(/C=C(/C#N)C(=O)Nc2ccc(Cl)cc2)ccc1Oc1nc(Cl)ncc1F,9.7,-1.0,6.7,-1.3,-26.3,·
CCOC(=O)c1c(C)n(-c2ccc(C)cc2)c2c(C(C(C)=O)C(=O)O)c(Br)c(O)c(O)c12 (centres undefined),23.8,1.8,13.0,9.2,-41.7,0.0
CC(C)=CCc1cc(-c2oc3cc(O)cc(O)c3c(=O)c2O)ccc1O,·,3.6,3.0,1.3,·,·
COc1ccc(OC)c(-c2nc(C(N)=O)c3[nH]c(=O)n(-c4ccc(F)cc4)c3n2)c1,66.6*,4.5,2.8,-2.1,65.7*,1.0
Cc1ccc2c(c1)[C@H]1[C@H](CO2)[C@H](c2ccccc2)[C@]2(C)C(=O)N(Cc3ccc(F)cc3)CC(=O)N12,·,52.1*,·,·,·,·
COc1cccc(-c2cc(C(=O)NCC3CCCO3)on2)c1 (centres undefined),·,1.4,3.7,7.3,·,·
COc1ccc(C(CC(=O)N2CCCC2)c2c(OC)cc(OC)c3ccc(=O)oc23)cc1 (centres undefined),8.9,3.9,5.7,2.8,-11.9,·
CNc1nc2ccccc2n1/N=C/c1cccc(OC)c1OC,11.6,5.2,0.1,-1.1,-16.0,57.0*
Cc1ccc(OCCCC(=O)Nc2ccccc2C(F)(F)F)cc1,73.6*,7.6,5.1,6.2,-9.7,-4.0
SMILES,Mcl1 Noxa PPI,GLD-1 TGE inh,BCLXL inh,MCL1-BIM inh,Mcl1 Bid PPI,Mcl-1 Bim block
O=C1CC(Nc2ccc(N3CCOCC3)cc2)C(=O)N1c1cccc(C(F)(F)F)c1 (centres undefined),46.7,0.0,7.1,33.4,53.0*,-4.0
CN(Cc1ccc(F)cc1)S(=O)(=O)c1nnc(NC(=O)c2ccccc2Br)s1,·,-0.1,0.9,0.3,·,·
COc1cc(/C=C2\C(=O)N(c3ccc(NC(C)=O)cc3)N=C2c2ccccc2)ccc1O,58.3*,-6.5,6.7,5.3,-15.8,-1.0
CCOC(=O)Nc1ccc2c(COC(=O)C(NS(=O)(=O)c3ccc(Cl)cc3)C(C)O)cc(=O)oc2c1 (centres undefined),·,-6.0,·,·,·,·
O=C(CCC(=O)N1CCc2ccccc2C1)NCCc1ccc(Cl)cc1,·,5.8,5.9,-1.3,·,·
CC(Oc1ccccc1F)C(=O)NCCN1CCCCC1 (centres undefined),-3.5,3.6,9.4,1.8,59.2*,2.0
O=C(c1ccc2nc(-c3ccco3)c(-c3ccco3)nc2c1)N1CCN(c2ccccc2)CC1,52.2*,13.1,17.1,18.2,-19.3,0.0
Oc1ccccc1Nc1nc(NCC2CCCO2)c2ccccc2n1 (centres undefined),34.9,12.1,5.1,6.2,-53.5,3.0
CC(C)(C)OC(=O)C[C@H]1C/C=C\C[C@@H](CC(=O)N(CCO)Cc2ccccc2)C(=O)N[C@H](Cc2c[nH]c3ccccc23)COC1=O,·,4.8,·,·,·,·
CN1CCN(C=Nc2nc3ccccc3nc2N2CCCC2)CC1,2.7,14.7,14.0,18.2,-27.9,2.0
COc1ccccc1NCCC(=O)OCC(=O)NCc1ccco1,64.3*,6.0,5.3,19.9,-42.5,0.0
Cc1cc(NS(=O)(=O)c2ccc(NC(=O)COc3ccc(Br)cc3)cc2)nc(C)n1,·,14.3,7.5,-2.5,·,·
CCCCN(C(=O)Cn1ncc(Cl)c(Cl)c1=O)c1c(N)n(CC(C)C)c(=O)[nH]c1=O,65.9*,1.4,-0.8,15.6,-0.9,·
O=C(CSc1nc2ncc(Br)cc2[nH]1)c1cccc([N+](=O)[O-])c1,63.6*,5.0,-1.4,-7.9,-81.2,-2.0
CN=C(c1ccc(C)cc1)n1c(=S)nc(-c2ccc(C)cc2)n(C)c1=S,-15.0,8.7,8.2,9.0,-45.3,-2.0
CC1=NN(c2ccccc2)C(=O)/C1=C/c1c(O)n(-c2ccc(F)c(Cl)c2)[nH]c1=O,85.8*,6.0,10.1,5.5,40.5,-3.0
COCCNC(=O)c1cc2c(=O)n3cccc(C)c3nc2n1C,·,2.3,0.6,-0.9,·,·
CC1=CC(C#N)(C#N)C(C#N)(C#N)C(c2ccccc2)N1 (centres undefined),19.2,118.9*,144.9*,151.2*,-27.2,-2.0
CC(C)CNC(=O)CSc1nc2scc(-c3ccccc3)c2c(=O)[nH]1,53.5*,1.5,2.5,-0.6,-73.1,0.0
Nc1c2c(nc3ccc(Br)cc13)N(Cc1ccccc1)CC2,83.5*,2.6,0.6,-8.6,13.8,0.0
OCCN1CCN(c2ncnc3sc(-c4ccccc4)cc23)CC1,13.0,-7.9,-3.2,0.2,-9.7,-1.0
Cc1onc(-c2ccccc2Cl)c1C(=O)N1CCCCC1C (centres undefined),·,-1.2,-1.9,-5.0,·,·
CCOc1ccc2[nH]c(SCC(=O)OC)c([N+](=O)[O-])c2c1,17.8,30.1,38.7*,36.5,-1.4,5.0

# High-throughput results (PubChem)
